We go through 98 compounds from PubChem BioAssay AID1117319 (Southern Research Institute, 2015).

“And” between values parts separate entries of the source, which are not always exact repeats. Equal entries are not always repeated. The campaign covered roughly 260,000 compounds. About 1,500 (0.58%) were called active. About 5% were inconclusive and are not listed.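 How the source made its calls: active means inhibition above a set limit at one or more doses, reproduced on every date tested; inconclusive means results disagree between test dates, or hit never tested in dose response; inactive means the rest.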 A selection follows. Measured potencies and affinities stand elsewhere.

The experiment deals with Virion infectivity factor (Human immunodeficiency virus type 1 group M subtype B (isolate BH10)) + Virion infectivity factor (Human immunodeficiency virus type 1 group M subtype B (isolate BRU/LAI)) + Virion infectivity factor (Human immunodeficiency virus type 1 group M subtype B (isolate PCV12)) + Virion infectivity factor (Human immunodeficiency virus type 1 group M subtype B (isolate HXB2)) + DNA dC->dU-editing enzyme APOBEC-3G (Homo sapiens) (UniProt P69720+P69721+P69722+P69723+Q9HC16). The experiment in a line: HIV-1 Vif–A3G interaction blockers – biochemical, TR-FRET, GST-Vif 1-94, biotin-A3G peptide, dose response retest, primary screen (AID 1117319).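 Further: Vif residues 1-94 fused to GST binding biotinylated APOBEC3G peptide 110-148; 0% = full assay without inhibitor and 100% = GST in place of GST-Vif.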 The settings on record: TR-FRET GST-Vif / biotin-A3G peptide binding; hits give high values.
For `NNc1nc(C(F)(F)F)nc2ccccc12`, the inhibition was -3.12% (inactive). As to `C/C(O)=c1/ccc2cccc3nc(C)nc1c23`, the inhibition is 32.6% (inactive). Consider `Cc1ccc(S(=O)(=O)NC2CCCCC2)cc1C(=O)N1CCC(C(N)=O)CC1`, for which the inhibition is -4.11% (inactive). The value for `COCCN(CCOC)Cc1c(O)ccc2c1O/C(=C\c1ccco1)C2=O` was 25.4% (inactive). Consider `CC(C)(C)c1ccc(/C=C2\Oc3c(ccc(O)c3CN3CCN(CCO)CC3)C2=O)cc1`, for which the inhibition is 2.03% (inactive). On to `CCc1ccc(/C=C2\Oc3c(ccc(O)c3CN3CCN(C)CC3)C2=O)cc1`, for which the inhibition was 29.7% (inactive). Take `Cc1ccc(/C=C2\Oc3c(ccc(O)c3CN3CCN(CCO)CC3)C2=O)cc1`: the inhibition was -6.62% (inactive).

As to `COc1ccccc1-c1coc2c(CN3CCCC(C)C3)c(O)ccc2c1=O` (stereo not drawn), the inhibition was -11.2% (inactive). The value for `CCN1CCN(Cc2c(O)ccc3c2O/C(=C\c2ccccc2)C3=O)CC1` was -1.46% (inactive); that for `C=CCN1C(C(=O)c2ccccc2)=C(OC(=O)COc2ccccc2)c2ccccc2S1(=O)=O` was -2.45% (inactive); that for `COc1cc(OC)cc(-c2cc(N3C(=O)Nc4ccccc4N3O)n[nH]2)c1` was 2.06% (inactive). For the compound `CCN(CC)CCCC(C)Nc1nccc2cccc(Cl)c12` (stereo not drawn), the inhibition is -1% (inactive). To `C=CCn1c(SCC(=O)NCCOC)nc2scc(-c3ccco3)c2c1=O` belongs 27.8% (inactive); to `C=CCn1c(SCC(=O)NCCCC(=O)OCC)nc2scc(-c3ccco3)c2c1=O`, -13% (inactive). To `Cc1onc(-c2c(F)cccc2Cl)c1C(=O)Nc1nnc(-c2ccccc2)s1` belongs -20.2% (inactive); to `Cc1onc(-c2c(F)cccc2Cl)c1C(=O)Nc1nccs1`, -2.44% (inactive); to `CCN1CCN(C(=O)c2ccc(CSc3ccc(C)cc3)cc2)CC1`, -0.41% (inactive).

As to `O=C(Cn1c(=O)oc2ccccc21)Nc1ccc(S(=O)(=O)N2CCCCC2)cc1`, the inhibition is 16% (inactive).

On to `O=Cc1cccc(OCc2cccc3ccccc23)c1`, for which the inhibition is -9.48% (inactive).

As to `c1ccc2c(c1)CCCN2Cc1nnnn1C1CCCC1`, the inhibition was 4.12% (inactive).

Regarding `c1ccc(Cc2nnc3n2CCCCC3)cc1`, the inhibition is -1.19% (inactive). Consider `CSc1ccccc1NC(=O)CN(C)C(=O)c1c(C)nn(Cc2ccccc2)c1C`, for which the inhibition was 0.13% (inactive). To `CCc1ccc(NS(=O)(=O)c2ccc3[nH]cc(C(=O)N(C)Cc4ccco4)c(=O)c3c2)cc1` belongs 6.93% (inactive); to `CN(Cc1ccco1)C(=O)c1c[nH]c2ccc(S(=O)(=O)Nc3ccc4c(c3)OCCO4)cc2c1=O`, 11.3% (inactive). The value for `CC(C)N(C(=O)[C@H]1C[C@H](CC(=O)NCCN2CCOCC2)C(=O)N2CCc3c([nH]c4ccc(Cl)cc34)[C@]12C)C(C)C` was -2.31% (inactive); that for `C=CCn1c(COc2cccc(C)c2)nnc1SCC(=O)NC(=O)NCc1ccco1` was 3.84% (inactive) and 20.2% (inactive); that for `C=CCn1c(COc2ccccc2F)nnc1SCC(=O)NC(=O)NCc1ccco1` was 13.7% (inactive). Turning to `CC(C)(C)NC(=O)/C=C/c1cccs1`, the inhibition was -6.7% (inactive).

As to `COc1ccc(/C=C2/C(=O)N=C(N)N2C)cc1OC`, the inhibition is -1.18% (inactive). As for `COC(=O)c1ccc(Sc2nnnn2-c2ccccc2)c([N+](=O)[O-])c1`, the inhibition was 4.9% (inactive).

Regarding `CC(=O)c1ccc(Sc2nnnn2-c2ccccc2)c([N+](=O)[O-])c1`, the inhibition is 7.06% (inactive). The value for `Cc1csc(NC(=O)Cc2ccccc2[N+](=O)[O-])n1` was -11% (inactive); that for `CN(C(=O)CSc1nnc2ccccn12)C1CCS(=O)(=O)C1` (stereo not drawn) was 5.32% (inactive); that for `Cc1ccc(OCCCC(=O)Nc2ccc(S(N)(=O)=O)cc2)cc1` was -3.06% (inactive). As for `O=C1C=C(Nc2cccnc2)c2ccccc2C1=O`, the inhibition was -2.43% (inactive). The value for `O=C1C=C(Nc2ccccc2O)c2ccccc2C1=O` was 29.9% (inactive); that for `O=[N+]([O-])c1ccc(Cl)c(/C=N/N2CCN(Cc3ccc(Cl)cc3)CC2)c1` was -0.57% (inactive). The value for `CCOc1ccc(N/C(C)=C/C(=O)c2ccc(C)o2)cc1` was 1.46% (inactive); that for `COc1cccc(C2Nc3ccc4ccccc4c3C3=C2C(=O)CCC3)c1O` (stereo not drawn) was -3.25% (inactive); that for `CC1(C)CC(=O)C2=C(C1)c1c(ccc3ccccc13)NC2c1ccco1` (stereo not drawn) was 7.86% (inactive). For the compound `Cc1onc(-c2ccccc2Cl)c1C(=O)NCc1ccccn1`, the inhibition is -1.21% (inactive). As to `COC(=O)COC(=O)CC(CC(N)=O)c1ccccc1` (stereo not drawn), the inhibition was -2.81% (inactive). To `COC(=O)Nc1nc2c(C)cccc2s1` belongs 1.68% (inactive); to `Cc1cc(C(=O)Nc2nc3c(C)cccc3s2)c(C)o1`, 17.4% (inactive). In the case of `Cc1c(C(=O)c2ccc([N+](=O)[O-])cc2)c(=O)n(C)c(=O)n1C`, the inhibition is -3.13% (inactive). For the compound `CCC(=O)N1CCC2(CC1)Oc1ccc(F)cc1C(=O)C21CC(c2cccnc2)=NO1` (stereo not drawn), the inhibition was 3.73% (inactive). The value for `CCOC(=O)C(Cc1ccnnc1)=NO` was -0.8% (inactive); that for `CCOC(=O)C(=O)Cc1nc2ccccc2s1` was -1.72% (inactive). The value for `Cc1nc2sc(C(c3ccco3)N3CCN(c4ccc(F)cc4)CC3)c(O)n2n1` (stereo not drawn) was 13.8% (inactive); that for `Cc1cc(C(=O)CN2CCCC2)c(C)n1-c1ccc(Cl)cc1` was 1.44% (inactive); that for `CC(=O)Oc1ccc2c(c1)C(=O)c1ccccc1CO2` was 7.33% (inactive). For `O=C(Oc1ccc2c(c1)C(=O)c1ccccc1CO2)c1ccccc1`, the inhibition is 1.85% (inactive). As for `COc1ccc(CNC(=O)COC(=O)c2cccc(S(=O)(=O)N3CCOCC3)c2)cc1`, the inhibition was 10.9% (inactive). The value for `COc1ccc(NC(=O)c2cnc3n(c2=O)CCS3)cc1OC` was 10.7% (inactive); that for `CCOc1ccc(/C=C(\C(=O)O)c2ccc(S(=O)(=O)N3CCOCC3)s2)cc1OC` was 28.4% (inactive); that for `O=S(=O)(Cc1cc(Sc2ccc(Cl)cc2)nc(-c2ccccc2)n1)c1ccccc1` was 3.1% (inactive). On to `O=C1CC(=O)N(Cc2cccs2)C(=O)N1`, for which the inhibition was 18% (inactive).

As to `CC1CN(Cc2ccco2)C(=S)NC1=O` (stereo not drawn), the inhibition is 1.05% (inactive). `O=C1CCN(Cc2ccco2)C(=S)N1`: the inhibition was 3.3% (inactive). The value for `O=C1C2C(C(=O)N1Cc1ccco1)C1C=CC2C12CC2` (stereo not drawn) was -1.81% (inactive); that for `COc1ccc(-n2c(=O)c(CCC(=O)N(C)Cc3cccs3)nc3ccccc32)cc1` was -5.63% (inactive); that for `COc1ccccc1NS(=O)(=O)c1ccc(C)c(C(=O)NCC2(N(C)C)CCCCC2)c1` was -8.71% (inactive). Turning to `Cc1nc2ccc(F)cc2cc1C(=O)NC(C)C`, the inhibition was -0.13% (inactive). To `CCOC(=O)c1cc2cc(OC)ccc2nc1C` belongs 4.64% (inactive); to `CCc1nc(NCc2ccc3c(c2)OCO3)c2oc3ccccc3c2n1`, 5.19% (inactive); to `CCNC(=O)CN(c1ccc(CC)cc1)S(C)(=O)=O`, -1.87% (inactive). The value for `Cc1nc(Nc2ccc(Cl)c(Cl)c2)sc1C(/C=C/c1ccc2c(c1)OCO2)=NNc1ccc([N+](=O)[O-])cc1[N+](=O)[O-]` was 0.47% (inactive).

As for `CCCN(CC(=O)Nc1ccccc1OC)C(=O)Cn1[nH]c(=O)c2ccccc2c1=O`, the inhibition was -0.74% (inactive). The value for `O=C(O)/C(=C\c1cccc(O)c1)c1ccc(S(=O)(=O)N2CCCC2)s1` was 14.8% (inactive); that for `O=C(O)/C(=C\c1cccc(F)c1)c1ccc(S(=O)(=O)N2CCCC2)s1` was 18.6% (inactive). `CN(CCC#N)C(=O)CC(Cc1ccccc1)C1CCOC(C)(C)C1` (stereo not drawn): the inhibition was 28.5% (inactive). For `CCCn1cnc2cc(NCc3ccccc3O)ccc21`, the inhibition is -2.34% (inactive). To `CCn1cnc2cc(NCc3ccncc3)ccc21` belongs 18.7% (inactive). Regarding `CC(C)n1cnc2cc(NCc3ccccn3)ccc21`, the inhibition was 14.4% (inactive). For `CCCn1cnc2cc(NCc3ccc(Br)cc3)ccc21`, the inhibition was -8.23% (inactive). Turning to `CCNC(=S)NCCN1CCCCC1`, the inhibition was -5.58% (inactive).

Regarding `Cc1cc(C)cc(NC(=O)Cn2cc3c(n2)CCCCC3)c1`, the inhibition is 0.97% (inactive). Regarding `CC(=O)Nc1ccc(NC(=O)Cn2cc3c(n2)CCCC3)cc1`, the inhibition was -2.34% (inactive).

For the compound `Cc1cc(C)c2c(N)c(-c3nc4ccccc4[nH]3)sc2n1`, the inhibition was 1.28% (inactive).

For `O=C1CSC(=S)N1c1ccccc1`, the inhibition was -4.55% (inactive). To `CCN(CC)c1ccc(N2C(=O)CSC2=S)cc1` belongs -8.43% (inactive); to `Cc1ccc(S(=O)(=O)Nc2cccc(C(=O)N3CCCC3)c2)cc1F`, 3.33% (inactive). Take `O=c1oc2c3c4c(cc2c(C(F)(F)F)c1CCN1CCOCC1)CCCN4CCC3`: the inhibition is 16.6% (inactive). The value for `CC(C)c1cc(=O)oc2c3c4c(cc12)CCCN4CCC3` was 13.8% (inactive). As for `N/C(=N\OC(=O)CN1C(=O)c2ccccc2C1=O)c1ccc(Cl)cc1`, the inhibition was -10.1% (inactive). As for `COc1ccc(N2CCN(C(=O)COC(=O)c3oc4ccc(OC)cc4c3C)CC2)cc1`, the inhibition was 1.73% (inactive). As for `COc1ccc(NC(=O)C(NC(C)=O)C(=O)NCc2ccccc2)cc1` (stereo not drawn), the inhibition is 2.8% (inactive). The value for `O=C(Nc1ccn(-c2ccccc2)n1)c1ccc(Cl)cc1` was -12.3% (inactive); that for `CC(=O)Nc1ccn(-c2ccccc2)n1` was 15.9% (inactive); that for `COc1ccc(S(=O)(=O)N(CC(=O)NCc2ccco2)C2CCCCC2)cc1OC` was 24% (inactive).

Regarding `COC(=O)c1cc([N+](=O)[O-])c(C)c(C)n1`, the inhibition is -2.89% (inactive). The value for `CCN1CCc2c(C#N)c(N3CCOCC3)nc(NCc3ccccc3)c2C1` was 13.6% (inactive); that for `CCN1CCc2c(C#N)c(N3CCCCC3)nc(NCc3ccccc3)c2C1` was 25.2% (inactive); that for `CCCc1c(C)[nH]c2ccccc2c1=O` was 6.62% (inactive). Consider `CC1=NN(c2cccc(C(=O)O)c2)C(=O)/C1=C\C=C/c1ccccc1`, for which the inhibition is 29.5% (inactive).

Take `CC1=NN(c2ccc(Cl)c(C(=O)O)c2)C(=O)/C1=C\c1ccc(-c2ccc(C(=O)O)cc2)o1`: the inhibition is 1.61% (inactive).

In the case of `CC1=NN(c2ccc(Cl)c(C(=O)O)c2)C(=O)C1`, the inhibition is 29.9% (inactive). To `CC1=NN(c2ccc(C)cc2)C(=O)/C1=C\C=C\c1ccccc1` belongs -3.38% (inactive).
